Shown are actives, neighbours in structure and some others; about 6.5% of the full set was active somewhere.
NADH coupling = inhibitors of PK/LDH coupling enzymes, profiling panel, artefact control, biochemical, MLSMR library | coupled PK/LDH NADH assays, four targets | IC50, µM (doses to about 10 µM), for inactives: top-dose inhibition | hit rate 0.02% among 65,000 | AID 774, 2007;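 active means single-dose screening hits from any of four coupled enzyme assays that gave an IC50 when retested across doses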;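 further: the DPM-DC format reads NADH fluorescence rather than 340 nm absorbance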
PMK inhibit = S. pneumoniae PMK inhibitors, primary screen, biochemical, mevalonate pathway, pilot trial included; phosphomevalonate kinase (Streptococcus pneumoniae D39); inhibition, % at 10 µM; purified PMK, PK/LDH-coupled NADH absorbance 340 nm; AID 539, 2006; hit rate 0.49% among 65,000;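 active means top-ranked compounds by inhibition in the single 10 µM screen, taking a fixed number of the strongest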;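 further: 0% = full reaction with DMSO carrier and 100% = background rate without enzyme reaction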
Autofluor 339 = intrinsic fluorescence of library compounds, ex339/em460 – biochemical, MLSMR library, data from DPM-DC assay, artefact control, profiling panel. compound autofluorescence, ex339/em460 nm, NADH buffer; active compounds read high; 1 = no-compound wells, NADH background. fluorescence fold increase at 10 µM. hit rate 5.5% among 65,000;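 active means at 10 µM, mean starting fluorescence two-fold or more over control wells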;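 further: signal is the first read of a kinetic run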
Spn MK inh = S. pneumoniae MK inhibitors, primary screen, biochemical, PK/LDH-coupled NADH absorbance | purified MK, PK/LDH-coupled NADH absorbance 340 nm | inhibition, % at 10 µM | hit rate 0.48% among 65,000;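 active means ranked among the strongest by inhibition in the single 10 µM screen, a fixed top-ranked set picked for dose follow-up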
Spn DPM-DC inh = S. pneumoniae DPM-DC inhibitors, primary screen, biochemical, PK/LDH-coupled NADH fluorescence. purified DPM-DC. hit rate 0.49% among 65,000. calls only at 10 µM. AID 556, 2006. diphosphomevalonate decarboxylase (Streptococcus pneumoniae D39);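 active means the 320 compounds with the highest percent inhibition in the single-dose primary screen, excluding strongly autofluorescent ones, cut at about 32% in these data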;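 further: kinetic rate of NADH fluorescence loss reporting ADP formed by the decarboxylase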
A340 absorber = compound light absorbance at 340 nm, profiling panel, artefact control, biochemical, MLSMR library, data from PS, PMK, MK assays; compound absorbance at 340 nm, fold over control; fold change at 10 µM; 65,000 tested, under 10 active;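 active means at 10 µM dose, initial 340 nm absorbance at least 2 fold that of control wells; inactive means change under 2 fold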;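 further: initial absorbance extrapolated from kinetic A340 decline of NADH oxidation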
Starred values were filed as active, the others as inactive; i = inactive; . = no result shown; + = active, no number; [ ] = dose if it differs, or a comment.

SMILES	NADH coupling	PMK inhibit	Autofluor 339	Spn MK inh	Spn DPM-DC inh	A340 absorber
CCOc1ccccc1CN(Cc1ccco1)S(=O)(=O)c1ccc(-n2cnnn2)c(OC)c1	3%	8	1	7	i	1
CCCCC(=O)Nc1ccc(C(=O)N2CCN(C)CC2)cc1	10%	7	1	14	i	1
CN(C)S(=O)(=O)c1ccc2c(c1)C(CC(=O)O)NC2=O (configuration not stated)	9%	9	1.1	17	i	1
COc1cc(-c2nnc(-c3ccc(S(=O)(=O)c4ccccc4)cc3)o2)cc(OC)c1OC	11%	13	3.7*	8	.	1
Cn1nnc2c(NCc3ccco3)nccc21	1%	0	2.1*	1	.	1
Cc1c(NS(=O)(=O)c2cccc3nsnc23)c(=O)n(-c2ccccc2)n1C	4%	9	1.1	3	i	1
CCOc1nc(-c2ccccc2)ccc1-c1noc(-c2ccc(OC)c(OC)c2)n1	4%	14	1.8	4	+[fluoresces]	1
COC(=O)COc1ccc2occ(C(C)=O)c2c1	4%	9	1.1	4	i	1.1
C=CCc1c(C)nn(CC(=O)O)c1-c1ccccc1	3%	2	1	8	i	1
CC(C)Cn1c(-c2cccs2)nc2nc3ccccc3nc21	1%	2	3.9*	0	.	1.1
CC(=O)Oc1cc2oc(=O)c3c(c2cc1Cl)CCC3	14%	23	4.9*	4	.	1
Cc1cccc2cc(CN(CCN3CCCC3)C(=O)NC3CCCCC3)c(=O)[nH]c12	4%	30*	1.2	3	i	1
Cn1c(=O)[nH]c(=O)c2c1nc(NC1CCCCC1)n2Cc1ccccc1	31%	17	2.5*	37	+	0.98
O=S(=O)(c1ccc(-c2cn3ccccc3n2)cc1)N1CCOCC1	5%	0	2.2*	10	.	1.1
CCN1c2ccccc2-c2nc3ccccc3n2C1c1ccccn1 (configuration not stated)	8%	5	3.8*	10	.	1
CCOC(=O)C1CCN(C(=O)CCNC(=O)c2cc(OC)c(OC)c(OC)c2)CC1	3%	10	1.1	0	i	1
N#Cc1ccccc1NC(=O)CSc1nccn1CCc1ccccc1	2%	3	1.1	4	i	1
COc1c2ccoc2nc2c(OC)c(OCC(O)C(C)(C)O)ccc12 (configuration not stated)	1%	0	2.5*	5	.	1
O=C(CN1CCC(O)CC1)N1c2ccccc2C=Cc2ccccc21	0%	0	1.1	0	i	1.1
CC(C)Cc1nc(N2CCN(C(=O)c3ccco3)CC2)c(C#N)c2c1CCC2	5%	0	1.7	10	i	1
CN=C1SC(CC(=O)Nc2cc(Cl)ccc2Cl)C(=O)N1C (configuration not stated)	6%	8	1.1	8	i	1.1
c1ccc(-c2cnnc(N3CCCCC3)n2)cc1	3%	1	1.1	7	i	1
Cn1c(=O)c2c(nc(N3CCCCCC3)n2Cc2cccc3ccccc23)n(C)c1=O	4%	0	1	13	i	1
O=C1NCC2=C1C(c1ccc(Br)cc1)Nc1ccccc1N2 (configuration not stated)	4%	4	1.1	7	i	1
N=c1oc2c3c4c(cc2cc1C(=O)Nc1ccccc1)CCCN4CCC3	1%	0	1.6	2	i	1.1
SMILES	NADH coupling	PMK inhibit	Autofluor 339	Spn MK inh	Spn DPM-DC inh	A340 absorber
CC1=C(C(=O)N2CCOCC2)C(c2ccsc2)C2=C(CCCC2=O)N1 (configuration not stated)	2%	4	2.9*	10	.	1.1
Cn1nc(C(=O)NCC2CCCO2)c2ccccc2c1=O (configuration not stated)	7%	12	1.1	8	i	1
Cc1nn(-c2ccccc2)c2nc(N)c(C#N)c(-c3ccc(F)cc3)c12	9%	6	3.8*	11	.	1
CCOC(=O)c1sc2nc(CC(=O)OC)nc(NCC(=O)OC)c2c1C	12%	14	3.7*	9	.	1.1
COCCCn1c(C2CCCCC2)nc2oc3cc(OC)ccc3c(=O)c2c1=O	9%	11	1.1	15	i	1.1
CCOC(=O)CNC(=O)c1cnn2cccnc12	13%	4	2.3*	17	i	1.1
N#CCSC1=Nc2ccccc2C2=NC(CCC(=O)N3CCN(c4ccccc4)CC3)C(=O)N12 (configuration not stated)	4%	13	1.2	0	i	1.1
COc1ccc(-c2nnc(-c3ccc(N)cc3)o2)cc1	2%	4	2.9*	8	.	1.1
Nc1cc(C(=O)N2CCCC2)cc(C(=O)N2CCCC2)c1	2%	3	1.4	4	i	1
CN1C(=O)c2ccccc2N(C)C1c1ccc2c(c1)OCO2 (configuration not stated)	8%	7	3.9*	8	.	0.98
CCOC(=O)c1cc(=O)n2[nH]c(-c3ccc(C)cc3)cc2n1	13%	10	3.9*	15	.	1
CCOCCCN1C(=O)CN(C2CCCCC2)C(=O)C1c1ccc(OC)c(OC)c1 (configuration not stated)	8%	20	0.94	0	i	1
CC(c1ccccc1)C(CC(=O)O)C(=O)NC1CCCCC1 (configuration not stated)	12%	27*	1.1	8	i	1
CCOCCCn1cnc2c(c1=O)c1nc3ccccc3nc1n2-c1ccccc1	11%	13	3*	8	i	1.1
CC1(C)CC2CC(C)(CN2C(=O)c2cc(-c3ccccc3O)on2)C1 (configuration not stated)	4%	3	1.1	10	i	0.98
COc1ccc(C2CC(c3cccs3)n3nc(N)nc3N2)cc1 (configuration not stated)	1%	0	2*	3	i	0.98
CC(=O)COc1cc(C)cc2oc(=O)c(C)c(C)c12	10%	9	3.9*	10	.	1.1
C=CCn1c(NC(=O)c2ccc(Br)o2)c(C(=O)OCC)sc1=S	10%	8	1.1	20	i	1.1
CCN(CC)CCOC(=O)c1ccc(N=CC2=C(O)CC(C)(C)CC2=O)cc1	17%	6	1	3	+	1.2
O=C(O)C(Oc1ccc2c3c(c(=O)oc2c1)CCC3)c1ccccc1 (configuration not stated)	5%	1	3.7*	9	.	1.2
COc1cccc(NC(=O)Cn2c(SCC(=O)N3CCOCC3)nc3ccccc32)c1	4%	3	1.1	9	i	1
Cc1cc(C)c2c(n1)nn1c(N3CCN(Cc4ccccc4)CC3)cc(C)nc21	8%	7	3.9*	8	.	1
C=CCn1c(N)cc(=O)nc1SCC(=O)NC(C)c1ccccc1 (configuration not stated)	4%	0	1.1	5	i	1.1
